The record followed here is PubChem BioAssay (NCATS).

Records with an inconclusive call do not appear. The source made the active and inactive calls. Calls come from the whole dose curve; as a rule, active = well fitted inhibition curve with a large enough effect; inconclusive = small, poorly fitted or top-dose-only effect; inactive = flat fitted curve, though single readings scatter.
% is set by controls: 0 for no effect and ±100 for the full control effect; potency is the fitted concentration of half-maximal effect.

The subject of the test is KB-3-1. Put plainly: Cytotoxic Profiling of Annotated Libraries Using Quantitative High-Throughput Screening (AID 1296008). Note: nearly all actives have a fitted effect of over 60% in size. As to conditions: Five cell lines viability, CellTiter-Glo ATP luminescence, 48-72 h; max response: active compounds read low. The essentials:
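Compounds were pin-transferred onto cells and incubated 48 or 72 hr at 37 degree Celsius, 95% humidity. CellTiter-Glo was added, plates sat 10 min at room temperature, then ATP-coupled luminescence was imaged as the viability read-out.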
(In general: ATP-based viability assays read luminescence as a measure of living cells.)
`CCCCC(CC)COS(=O)(=O)O` (centres undefined): the max response was -16.9% (inactive).
Same read-out and setting: the same measure for `Nc1nc(=O)n([C@@H]2CS[C@H](CO)O2)cc1F`: 6.08% (inactive).
Turning to `CCCCO`, the max response was -19.5% (inactive).
For the compound `COc1cc(S(C)=O)ccc1-c1nc2ncccc2[nH]1` (centres undefined), the max response is 26.5% (inactive).
On to `COc1cc2c(cc1OC)[C@@H](c1ccccc1)CN(C)CC2`, for which the max response is -3.02% (inactive).
The same measure, in the same setting: the same measure for `C#C[C@]1(O)CC[C@@H]2[C@H]3CCC4=CC(=O)CC[C@H]4[C@H]3C(=C)C[C@@]21CC`: 1.8% (inactive); for `Cc1ncc(C[n+]2csc(CCO)c2C)c(N)n1`: -14.6% (inactive).
In the case of `CC(C)OC(=O)Nc1ccc2nc(-c3cscn3)[nH]c2c1`, the Potency is 5.8 µM (active).
`O=P(O)(O)OC[C@H](O)CO`: the max response was -16.7% (inactive).
The same measure, in the same setting: under `Cc1c(Cl)cccc1Nc1ncccc1C(=O)O` stands 2.98% (inactive); under `O=C(Nc1ccc(O)cc1)c1ccccc1O`, 4.06% (inactive); under `NCCCC[C@H](N)C(=O)O`, 0.45% (inactive).
On the same count and under the same terms, under `CC(=O)[C@H]1CC[C@H]2[C@@H]3C=CC4=CC(=O)CC[C@@]4(C)[C@H]3CC[C@]12C` stands -2.63% (inactive).
On the same count and under the same terms, the same measure for `O=P(O)(O)CP(=O)(O)O`: -3.6% (inactive); for `c1ccc(-n2cnnn2)cc1`: 0.0496% (inactive).
As for `FC(F)(F)C(F)(F)C(F)(F)C(F)(F)C(F)(F)F`, the max response is -12.9% (inactive).
Still for that read-out and setting: the same measure for `C[N+]1(C)[C@@H]2CC(OC(=O)C(O)(c3cccs3)c3cccs3)C[C@H]1[C@@H]1O[C@@H]12` (some centres undefined): -8.8% (inactive).
Regarding `CCCCC[C@H](O)/C=C/[C@H]1[C@H](O)CC(=O)[C@@H]1C/C=C\CCCC(=O)O`, the max response was 7.78% (inactive).
Same read-out and setting: the same measure for `COc1ccc(/C=C/C(=O)OCCC(C)C)cc1`: -0.838% (inactive); for `CC(C)(C)C(=O)OCC(=O)[C@H]1CC[C@H]2[C@@H]3CCC4=CC(=O)CC[C@]4(C)[C@H]3CC[C@]12C`: -9.73% (inactive).
Still for that read-out and setting: under `CN1CCN(C(c2ccccc2)c2ccc(Cl)cc2)CC1` (centres undefined) stands 0.99% (inactive); under `CC[C@H]1OC(=O)[C@H](C)[C@@H](O[C@H]2C[C@@](C)(OC)[C@@H](O)[C@H](C)O2)C(C)[C@@H](O[C@@H]2O[C@H](C)C[C@H](N(C)C)[C@@H]2O)[C@](C)(OC)C[C@@H](C)C(=O)[C@H](C)[C@@H](O)[C@]1(C)O` (some centres undefined), -4.62% (inactive); under `CC[C@H]1NC(=O)[C@@H](NC(=O)c2ncccc2O)[C@@H](C)OC(=O)[C@H](c2ccccc2)NC(=O)[C@@H]2CC(=O)CCN2C(=O)[C@H](Cc2ccccc2)N(C)C(=O)[C@@H]2CCCN2C1=O`, 2% (inactive).
Still for that read-out and setting: the same measure for `CC(C)CCCC(C)NC(C)C` (centres undefined): 0.846% (inactive).
